# Tests used:
# [1] = tested on: RPS6KA4(Kin.Dom.1-N-terminal)
# [2] = tested on: RPS6KA5(Kin.Dom.1-N-terminal)
# 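Note: kd values determined as follow-up on hits from a single-replicate KINOMEscan panel screen.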
smiles,measurement,setting,value
C[C@@H]1CCN(C(=O)CO)C[C@@H]1N(C)c1ncnc2[nH]ccc12,Kd,PRKG1,> 10000 nM
same,Kd,[1],> 10000 nM
Nc1nc(-c2ccc3c(N)n[nH]c3c2)cc(N2CCC[C@@H](C(=O)Nc3ccccc3)C2)n1.O=C(O)C(F)(F)F.O=C(O)C(F)(F)F [GSK2288359],Kd,RIOK3,570 nM
Nc1nccc2scc(-c3ccc4c(c3)CCN4C(=O)Cc3cc(F)ccc3F)c12 [GSK2587663],Kd,RIPK1,570 nM
O=C(Nc1ccccc1F)NC1CCN(c2ccnc(Nc3ccc(F)cc3)n2)C1 (stereo not shown) [GSK1379722],Kd,RIPK4,> 10000 nM
Cl.Cl.c1ccc(-c2cc3ccncc3cc2OC2CCNCC2)cc1 [GSK1122999],Kd,ROCK1,130 nM
same,Kd,ROCK2,180 nM
NC(=O)c1sc(-n2cnc3ccccc32)cc1OCc1ccccc1F [GSK1024306],Kd,ROCK1,460 nM
same,Kd,ROCK2,470 nM
Fc1cccc(COc2ccc(Nc3ncnc4sc(-c5ccc[nH]5)cc34)cc2Cl)c1 [GW707818],Kd,[2],> 10000 nM
